High-throughput results from PubChem BioAssay.
In the library only some 31% were active in any assay of this set; here they are far more common.
PLAP activator = activates human placental alkaline phosphatase | purified PLAP enzyme, luminescent substrate read-out; active compounds read high | activation fold at 20 µM | 96,000 compounds, 1.2% hits | AID 696; in the data active means activation fold above about 2
CYP2C9 inh = inhibitors of human CYP2C9; 96,000 compounds, 20% hits; inhibition, % at 5 µM; CYP2C9 Supersomes, luciferin-H conversion, luminescence;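 active means blocking of liver enzyme CYP2C9 beyond about 50% at 5 µM, limit read from the data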
CYP2C9 act = activators of human CYP2C9; AID 1024; recombinant CYP2C9, luciferin-H conversion, luminescence; active compounds read high; factor 1 = untreated enzyme, 0 = blocked; 96,000 compounds, 1.4% hits; activation factor at 5 µM;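 active means activation factor of 2 or more for CYP2C9 at a 5 µM dose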
CYP2C19 inhib = inhibitors of human CYP2C19 | P33261 | CYP2C19 Supersomes, luciferin-H EGE luminescence, 30 min | inhibition, % at 5 µM | 96,000 compounds, 21% hits;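 active means CYP2C19 inhibition above a set limit at 5 µM in the primary screen, cut at about 50% in these data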
Target sequence (P33261 whole entry, looked up): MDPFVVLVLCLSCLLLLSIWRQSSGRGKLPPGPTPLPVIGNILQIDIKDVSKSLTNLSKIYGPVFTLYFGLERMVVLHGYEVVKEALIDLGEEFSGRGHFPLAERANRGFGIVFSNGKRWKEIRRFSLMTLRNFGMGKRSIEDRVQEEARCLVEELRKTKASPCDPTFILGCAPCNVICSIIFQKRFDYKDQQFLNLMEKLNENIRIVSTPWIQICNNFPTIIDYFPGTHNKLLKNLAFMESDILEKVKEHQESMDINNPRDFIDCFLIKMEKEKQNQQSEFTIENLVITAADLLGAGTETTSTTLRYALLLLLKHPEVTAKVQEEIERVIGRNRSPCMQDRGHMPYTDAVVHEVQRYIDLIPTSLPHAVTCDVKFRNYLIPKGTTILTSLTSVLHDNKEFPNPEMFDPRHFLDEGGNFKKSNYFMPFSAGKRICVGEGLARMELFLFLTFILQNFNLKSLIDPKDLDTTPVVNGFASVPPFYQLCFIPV
CYP2C19 act = increases human CYP2C19 enzyme activity. P33261. recombinant CYP2C19, luciferin-H EGE luminescence; active compounds read high; 0 = fully inhibited enzyme, 1 = untreated enzyme. activation factor at 5 µM. 96,000 tested, under 10 active;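 active means activation factor of at least 2 at 5 µM in the primary screen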
Large screens that a line does not name were inactive.

CCc1nc(Sc2nc(C)cc(C)n2)c2oc3ccccc3c2n1	CYP2C9 inh 63.4, CYP2C19 inhib 80.5
Cc1nc([N+](=O)[O-])c(Br)n1CC(=O)c1ccc2ccccc2c1	CYP2C9 inh 75.6, CYP2C19 inhib 54.1
O=C(NCCN=C1NS(=O)(=O)c2ccccc21)c1ccco1	none
N#CCCn1nnc(-c2ccccc2F)n1	none
O=C(NCC1CCCO1)c1onc(CSc2ccc(F)cc2)c1C(=O)O (stereo unspecified)	none
Cn1c(=O)[nH]c(=O)c2c1nc(Br)n2CC(O)c1ccccc1 (stereo unspecified)	none
CCc1ccc(N(CC(=O)Nc2ccc(OC)cc2OC)S(C)(=O)=O)cc1	CYP2C9 inh 97, CYP2C19 inhib 88
COc1cccc(NC(=O)CN2CCC(C)CC2)c1	CYP2C9 inh 54, CYP2C19 inhib 90
CCOC(=O)c1cc2occc2n1CC(=O)N1CCCc2ccccc21	CYP2C9 inh 87, CYP2C19 inhib 96
COC(=O)c1cc2oc(C)cc2n1CC(=O)N1CCCc2ccccc21	CYP2C9 inh 68, CYP2C19 inhib 67
CCN1C(=O)NC2C1N(S(C)(=O)=O)CCN2S(C)(=O)=O (stereo unspecified)	none
CN1/C(=C\C(=O)COC(=O)CN2C(=O)C3CC=CCC3C2=O)C(C)(C)c2ccccc21 (stereo unspecified)	none
Cc1cc(NS(=O)(=O)c2ccc(NC(=S)NC(=O)c3ccc(Cl)cc3Cl)cc2)no1	none
O=C(C1CC1)N1CCN=C1SCc1ccc(F)cc1	CYP2C19 inhib 91
COc1cccc(NS(=O)(=O)c2ccc3c(c2)CCCN3C(C)=O)c1	CYP2C9 inh 56.2, CYP2C19 inhib 95.6
CCOc1ncccc1C(=O)OCC(=O)NCCc1ccccc1	CYP2C19 inhib 67.7
O=C1CCCc2c1cc(-c1ccccc1)n2-c1ccccc1	none
CCOc1ccccc1N1C(=O)c2ccc(C(=O)Nc3cccnc3)cc2C1=O	CYP2C9 inh 65, CYP2C19 inhib 57
COc1cc(C)c(S(=O)(=O)n2ccc(C)n2)cc1C	CYP2C19 inhib 82.9
CC1CCC(NC(=O)COc2ccccc2C(N)=O)CC1 (stereo unspecified)	none
CCc1c(C)nc2ncnn2c1N1CCC(C(=O)NCc2cccc(OC)c2)CC1	none
COc1ccc(NC(=O)C2CCCN(c3c4c(nc5ncnn35)CCC4)C2)cc1 (stereo unspecified)	CYP2C9 inh 80
CC(=O)C1=C(Nc2ccc(C)cc2)CC(C)(O)C(C(C)=O)C1c1ccco1 (stereo unspecified)	none
COC(=O)C(CC(C)C)NC(=O)C(N)Cc1ccccc1 (stereo unspecified)	none
N#CC1=C(N)OC2=C(C(=O)CCC2)C1c1ccccc1 (stereo unspecified)	none
COc1ccccc1C1(CC(=O)N2CCOCC2)CCOC(C(C)C)C1 (stereo unspecified)	none
COc1ccc(Cl)cc1NC(=S)N1CCN(C(=O)c2ccco2)CC1	CYP2C9 act 2
CCOc1ccc(-c2nc(CSCC(=O)NC3CCCc4ccccc43)c(C)o2)cc1 (stereo unspecified)	CYP2C19 inhib 65
CCN(CC)S(=O)(=O)c1cccc(-c2nnc(SCCCC(=O)c3ccccc3)o2)c1	CYP2C9 inh 64, CYP2C19 inhib 76
COc1ccc(OC)c(C(=O)CSc2nnc(-c3cccnc3)n2C)c1	CYP2C19 inhib 71.9
CC(Oc1ccc(Cl)cc1Cl)C(=O)NCCN1CCOCC1 (stereo unspecified)	none
CCc1nc(SC)[nH]c(=O)c1C	CYP2C19 inhib 95.4
O=C(Cc1ccccc1)NC1CCN(S(=O)(=O)c2cccc(F)c2)CC1	CYP2C19 inhib 72.6
Cc1ccc(-n2nc(C)c3c2OC(N)=C(C#N)C3c2ccc(F)cc2)cc1 (stereo unspecified)	none
O=S(=O)(c1ccccc1)c1nc(-c2ccco2)oc1N1CCCCCC1	CYP2C9 inh 58.0, CYP2C19 inhib 65.9
CC(C)OC(=O)CSc1nnc(-c2ccc(C(C)(C)C)cc2)n1N	none
COCCN(C(=O)CNC(=O)c1cccs1)C(C(=O)NC1CCCC1)c1cccs1 (stereo unspecified)	CYP2C19 inhib 56
Cc1cccc(-n2ncc3c(N4CC(C)CC(C)C4)ncnc32)c1 (stereo unspecified)	CYP2C9 inh 81
CCn1c(SCC(=O)c2ccc(OC)cc2)nnc1C(C)NC(=O)c1ccc(OC)cc1 (stereo unspecified)	none
CCn1c(SCC(=O)NC2CCCCC2)nnc1-c1cccs1	none
O=C(c1ccco1)N1CCN(C(c2ccccc2)c2nnnn2Cc2cccs2)CC1 (stereo unspecified)	none
FC(F)(F)c1cccc(NC(=S)Nc2ccc(Cl)cc2Cl)c1	none
Cc1ccc(-c2csc3nnc(SCC(=O)N4CCN(Cc5ccccc5)CC4)n23)cc1	CYP2C9 inh 68.5, CYP2C19 inhib 56.8
C[C@@H](C(=O)NCc1ccccc1)N1C(=O)C2CC=CCC2C1=O (stereo partly specified)	none
O=C(CSc1cn(CCNC(=O)c2ccc3ccccc3c2)c2ccccc12)NCc1ccco1	none
CN(CCc1ccccn1)c1ncnc2[nH]ncc12	PLAP activator 2.1
Nc1cccc(Nc2nc(OC(C(F)(F)F)C(F)(F)F)nc(OC(C(F)(F)F)C(F)(F)F)n2)c1	none
CC1(C)CC(=O)C(C=NCCN2CCN(C(=S)Nc3ccc(F)cc3)CC2)=C(O)C1	CYP2C19 inhib 75.2
COc1ccc(-n2c(=O)c3ccccc3n(Cc3ccc(F)cc3)c2=O)cc1OC	none
COc1ccc(C)cc1NC(=O)CN(c1ccc(F)cc1)S(C)(=O)=O	CYP2C9 inh 65
C=CCn1c(Cc2cccs2)nnc1SCC(=O)Nc1ccc(C(=O)OCC)cc1	none
Cc1ccsc1C1CC(=O)NC2=C1C(=O)CC(C)(C)C2 (stereo unspecified)	none
CNS(=O)(=O)c1cc(OCC(N)=O)c(C)cc1Cl	CYP2C9 act 2.4
Cc1cc(C)cc(NC(=O)CSc2nc3ccncc3[nH]2)c1	PLAP activator 2.2, CYP2C9 inh 75.6, CYP2C19 inhib 63.2
O=C(O)CCSc1nc2ccccc2s1	none
COc1ccc(N2CCN(C(=O)C(C)(C)Oc3ccc(Cl)cc3)CC2)cc1	CYP2C9 inh 90, CYP2C19 inhib 74
O=C(NC1CCN(Cc2ccccc2)CC1)C1CCN(S(=O)(=O)c2cccc3nsnc23)CC1	none
COc1cc(C(=O)OCC(=O)NCc2ccccc2)cc(NC(=O)c2ccco2)c1OC	none
O=S(=O)(c1ccccc1)C1(S(=O)(=O)c2ccccc2)CCCC1	CYP2C9 inh 58, CYP2C19 inhib 98
COC(=O)c1c(C)[nH]c(C(C)=O)c1C	CYP2C9 inh 55
COc1ccc(S(=O)(=O)NCc2ccccn2)cc1Cl	CYP2C9 act 3.2, CYP2C19 inhib 92.1
CCCCNS(=O)(=O)c1ccc(NS(=O)(=O)c2c(C)cc(C)cc2C)cc1	CYP2C9 inh 98.3, CYP2C19 inhib 85.0
